Our source for the binding signal values is publication PMC7862700, “An all-to-all approach to the identification of sequence-specific readers for epigenetic DNA modifications on cytosine”.

What all share (assay): DAPPL (digital affinity profiling via proximity ligation, sequencing); 10 mM Tris-HCl pH 7.5, 50 mM NaCl, 1 mM DTT, 4% glycerol, room temperature, 30 min; GST-TFs on glutathione beads, 16-mer random dsDNA library, 0.1% formaldehyde crosslink after washing; high values mean tight binding
Assay [1] concerns the target T1, FLI1 (Homo sapiens, UniProt Q01543 1-452).
T1 sequence: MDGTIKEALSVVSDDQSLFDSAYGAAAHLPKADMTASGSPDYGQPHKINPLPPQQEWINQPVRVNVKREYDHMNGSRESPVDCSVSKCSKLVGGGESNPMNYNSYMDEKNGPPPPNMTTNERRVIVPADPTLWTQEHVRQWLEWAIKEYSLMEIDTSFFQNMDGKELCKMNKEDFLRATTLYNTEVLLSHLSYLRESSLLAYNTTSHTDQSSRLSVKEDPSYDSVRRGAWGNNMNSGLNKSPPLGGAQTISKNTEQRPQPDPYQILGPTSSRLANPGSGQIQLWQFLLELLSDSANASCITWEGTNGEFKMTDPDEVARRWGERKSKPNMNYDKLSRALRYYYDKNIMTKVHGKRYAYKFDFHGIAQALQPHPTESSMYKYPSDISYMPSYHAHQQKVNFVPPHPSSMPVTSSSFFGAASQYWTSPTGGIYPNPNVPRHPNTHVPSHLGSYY
The conditions noted are these: protein: recombinant; tags: N-terminal GST; dsDNA, one strand shown. Put shortly:
(§1)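 In yeast, human transcription factors were expressed with a GST fusion, then pulled down on glutathione beads and given DNA barcodes. Pooled with a tag-only sample, they were exposed to 200 nmole of a 16-mer random double-stranded DNA library (Tris/NaCl/DTT/glycerol buffer, room temperature, 30 min), washed, crosslinked with 0.1% formaldehyde, proximity-ligated using BsaI/T4 ligase for 1 h at 37 °C, PCR-amplified and read on an Illumina NextSeq500. Each hexamer's frequency of reads for a factor, divided by the matching frequency for the tag-only sample, gives the binding signal.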

The target of assay [2] is T2, ELK1 (Homo sapiens, UniProt P19419 1-428).
T2 sequence: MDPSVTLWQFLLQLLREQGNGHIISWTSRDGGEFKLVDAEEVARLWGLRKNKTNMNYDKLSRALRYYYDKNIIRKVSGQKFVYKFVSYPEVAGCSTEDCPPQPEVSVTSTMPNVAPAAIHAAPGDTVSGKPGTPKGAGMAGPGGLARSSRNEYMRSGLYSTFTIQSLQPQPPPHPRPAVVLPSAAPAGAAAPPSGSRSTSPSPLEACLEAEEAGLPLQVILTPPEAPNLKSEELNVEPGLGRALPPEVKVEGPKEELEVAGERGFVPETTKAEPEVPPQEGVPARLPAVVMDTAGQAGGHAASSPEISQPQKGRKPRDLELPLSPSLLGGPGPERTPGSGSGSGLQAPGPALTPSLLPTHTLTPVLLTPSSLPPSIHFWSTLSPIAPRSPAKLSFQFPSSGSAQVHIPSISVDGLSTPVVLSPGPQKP
As to conditions: protein: recombinant; tags: N-terminal GST; dsDNA, one strand shown. Put shortly:
as §1

Assay [3] addresses T3, GABPA (Homo sapiens, UniProt Q06546 1-454).
T3 sequence: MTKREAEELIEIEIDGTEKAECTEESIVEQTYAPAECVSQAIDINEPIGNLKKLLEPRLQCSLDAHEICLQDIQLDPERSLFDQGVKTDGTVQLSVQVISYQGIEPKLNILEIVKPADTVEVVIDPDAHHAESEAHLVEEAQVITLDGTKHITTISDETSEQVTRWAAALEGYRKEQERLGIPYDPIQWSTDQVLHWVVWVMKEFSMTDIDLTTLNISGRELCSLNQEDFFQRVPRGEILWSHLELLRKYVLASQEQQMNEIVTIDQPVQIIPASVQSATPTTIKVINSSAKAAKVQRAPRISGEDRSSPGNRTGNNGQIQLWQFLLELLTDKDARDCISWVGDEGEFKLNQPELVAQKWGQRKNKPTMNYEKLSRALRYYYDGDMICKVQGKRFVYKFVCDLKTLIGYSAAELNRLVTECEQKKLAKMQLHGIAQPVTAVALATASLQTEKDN
As to conditions: protein: recombinant; tags: N-terminal GST; dsDNA, one strand shown. An outline of the steps:
as §1

Assay [4] addresses T4, ERG (Homo sapiens, UniProt P11308 1-479).
T4 sequence: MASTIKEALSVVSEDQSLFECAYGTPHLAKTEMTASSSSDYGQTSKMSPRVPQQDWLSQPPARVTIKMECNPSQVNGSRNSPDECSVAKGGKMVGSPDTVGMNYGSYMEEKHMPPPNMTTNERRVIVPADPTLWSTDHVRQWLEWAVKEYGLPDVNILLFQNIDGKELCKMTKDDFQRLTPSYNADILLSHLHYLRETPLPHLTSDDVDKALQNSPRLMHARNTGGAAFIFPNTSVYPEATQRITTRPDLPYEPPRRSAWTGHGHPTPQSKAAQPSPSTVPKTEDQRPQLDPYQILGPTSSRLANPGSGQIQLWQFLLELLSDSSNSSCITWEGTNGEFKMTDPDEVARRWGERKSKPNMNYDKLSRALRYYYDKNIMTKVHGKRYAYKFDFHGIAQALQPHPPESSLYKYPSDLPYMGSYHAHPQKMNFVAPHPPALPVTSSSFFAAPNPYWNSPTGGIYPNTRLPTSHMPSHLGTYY
The conditions noted are these: protein: recombinant; tags: N-terminal GST; dsDNA, one strand shown. An outline of the steps:
as §1

Assay [5] addresses ELF1 (Homo sapiens, UniProt P32519 1-619). As to conditions: protein: recombinant; tags: N-terminal GST; dsDNA, one strand shown. An outline of the steps: as §1
Assay [6] deals with T5, EHF (Homo sapiens, UniProt Q9NZC4 1-300).
T5 sequence: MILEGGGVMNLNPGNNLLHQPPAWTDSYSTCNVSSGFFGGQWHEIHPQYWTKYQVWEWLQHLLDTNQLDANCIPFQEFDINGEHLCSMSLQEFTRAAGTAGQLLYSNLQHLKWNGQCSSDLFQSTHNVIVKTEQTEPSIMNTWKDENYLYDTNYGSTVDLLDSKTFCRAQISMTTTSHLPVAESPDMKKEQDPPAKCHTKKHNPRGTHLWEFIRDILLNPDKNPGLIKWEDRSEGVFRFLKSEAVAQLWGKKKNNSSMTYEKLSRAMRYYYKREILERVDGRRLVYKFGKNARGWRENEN
As to conditions: protein: recombinant; tags: N-terminal GST; dsDNA, one strand shown. Put shortly: as §1

Assay [7] has as its target SPI1 (Homo sapiens, UniProt P17947 1-270). The conditions noted are these: protein: recombinant; tags: N-terminal GST; dsDNA, one strand shown. An outline of the steps:
as §1

The target of assay [8] is SPIB (Homo sapiens, UniProt Q01892 1-262). The conditions noted are these: protein: recombinant; tags: N-terminal GST; dsDNA, one strand shown. Put shortly:
as §1

Assay [9] addresses T6, ELK3 (Homo sapiens, UniProt P41970 1-407).
T6 sequence: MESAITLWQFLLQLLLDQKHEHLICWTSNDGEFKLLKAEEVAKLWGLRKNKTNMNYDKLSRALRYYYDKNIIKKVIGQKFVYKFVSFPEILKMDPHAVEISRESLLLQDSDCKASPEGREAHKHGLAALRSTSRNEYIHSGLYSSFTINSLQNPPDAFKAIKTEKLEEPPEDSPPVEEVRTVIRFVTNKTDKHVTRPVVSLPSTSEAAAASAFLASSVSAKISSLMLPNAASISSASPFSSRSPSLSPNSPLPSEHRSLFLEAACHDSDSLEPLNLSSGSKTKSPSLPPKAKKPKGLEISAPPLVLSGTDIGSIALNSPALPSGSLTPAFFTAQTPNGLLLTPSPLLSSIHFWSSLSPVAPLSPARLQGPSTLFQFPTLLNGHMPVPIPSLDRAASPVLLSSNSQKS
As to conditions: protein: recombinant; tags: N-terminal GST; dsDNA, one strand shown. Put shortly: as §1

For assay [10], the target named is T7, FEV (Homo sapiens, UniProt Q99581 1-238).
T7 sequence: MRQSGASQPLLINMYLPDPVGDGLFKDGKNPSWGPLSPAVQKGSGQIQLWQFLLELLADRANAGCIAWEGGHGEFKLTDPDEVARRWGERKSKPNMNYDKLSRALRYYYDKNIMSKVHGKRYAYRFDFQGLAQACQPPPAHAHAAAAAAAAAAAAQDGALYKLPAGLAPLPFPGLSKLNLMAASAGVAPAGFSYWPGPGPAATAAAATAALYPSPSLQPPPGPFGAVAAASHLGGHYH
The conditions noted are these: protein: recombinant; tags: N-terminal GST; dsDNA, one strand shown. Put shortly: as §1

Assay [11] deals with ETV5 (Homo sapiens, UniProt P41161 1-510). The conditions noted are these: protein: recombinant; tags: N-terminal GST; dsDNA, one strand shown. An outline of the steps: as §1
Assay [12] concerns the target HSF1 (Homo sapiens, UniProt Q00613 1-529). The conditions noted are these: protein: recombinant; tags: N-terminal GST; chain copies: 3; dsDNA, one strand shown. An outline of the steps: as §1
Assay [13] has as its target T8, SPIC (Homo sapiens, UniProt Q8N5J4 1-248).
T8 sequence: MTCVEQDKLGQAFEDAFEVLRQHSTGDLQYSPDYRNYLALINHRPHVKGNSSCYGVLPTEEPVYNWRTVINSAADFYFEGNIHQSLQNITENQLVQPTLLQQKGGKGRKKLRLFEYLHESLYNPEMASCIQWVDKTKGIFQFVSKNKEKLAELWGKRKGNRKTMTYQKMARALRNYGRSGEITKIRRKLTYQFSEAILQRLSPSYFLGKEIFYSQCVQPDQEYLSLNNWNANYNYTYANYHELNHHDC
The conditions noted are these: protein: recombinant; tags: N-terminal GST; dsDNA, one strand shown. Put shortly: as §1

The target of assay [14] is ELF4 (Homo sapiens, UniProt Q99607 1-663). The conditions noted are these: protein: recombinant; tags: N-terminal GST; dsDNA, one strand shown. Put shortly:
as §1

In assay [15] the target is T9, ELK4 (Homo sapiens, UniProt P28324-2 1-405).
T9 sequence: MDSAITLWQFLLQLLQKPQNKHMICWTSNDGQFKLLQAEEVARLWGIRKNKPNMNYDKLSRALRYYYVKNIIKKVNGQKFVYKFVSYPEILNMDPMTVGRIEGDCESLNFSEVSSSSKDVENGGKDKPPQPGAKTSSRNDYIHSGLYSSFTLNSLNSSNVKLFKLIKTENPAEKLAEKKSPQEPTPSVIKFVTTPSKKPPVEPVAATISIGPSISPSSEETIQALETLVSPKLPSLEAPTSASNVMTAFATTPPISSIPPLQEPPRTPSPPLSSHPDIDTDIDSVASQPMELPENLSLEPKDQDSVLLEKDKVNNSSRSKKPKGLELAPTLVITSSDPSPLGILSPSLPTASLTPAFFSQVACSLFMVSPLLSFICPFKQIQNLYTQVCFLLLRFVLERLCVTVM
As to conditions: protein: recombinant; tags: N-terminal GST; dsDNA, one strand shown. An outline of the steps:
as §1

For assay [16], the target named is T10, ETV2 (Homo sapiens, UniProt O00321 1-342).
T10 sequence: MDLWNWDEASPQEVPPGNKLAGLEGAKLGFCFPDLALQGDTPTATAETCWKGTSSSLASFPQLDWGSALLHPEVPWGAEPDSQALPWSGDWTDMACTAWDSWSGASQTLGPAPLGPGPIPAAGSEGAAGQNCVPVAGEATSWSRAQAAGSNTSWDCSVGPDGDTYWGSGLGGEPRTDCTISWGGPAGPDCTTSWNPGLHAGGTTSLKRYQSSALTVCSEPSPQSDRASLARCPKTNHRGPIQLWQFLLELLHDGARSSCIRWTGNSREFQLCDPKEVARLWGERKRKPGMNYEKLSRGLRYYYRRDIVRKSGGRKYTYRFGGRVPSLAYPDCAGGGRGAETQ
The conditions noted are these: protein: recombinant; tags: N-terminal GST; dsDNA, one strand shown. Put shortly: as §1

For assay [17], the target named is T11, ELF3 (Homo sapiens, UniProt P78545 1-371).
T11 sequence: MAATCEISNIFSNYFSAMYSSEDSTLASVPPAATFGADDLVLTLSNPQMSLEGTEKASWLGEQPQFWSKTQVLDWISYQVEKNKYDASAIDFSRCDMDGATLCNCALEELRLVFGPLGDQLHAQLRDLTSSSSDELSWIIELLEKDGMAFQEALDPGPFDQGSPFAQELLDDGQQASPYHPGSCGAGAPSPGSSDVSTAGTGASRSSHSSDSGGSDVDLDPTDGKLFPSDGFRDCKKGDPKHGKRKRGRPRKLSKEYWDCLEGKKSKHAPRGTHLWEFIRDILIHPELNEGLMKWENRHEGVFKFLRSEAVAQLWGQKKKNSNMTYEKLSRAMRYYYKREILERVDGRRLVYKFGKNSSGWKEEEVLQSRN
The conditions noted are these: protein: recombinant; tags: N-terminal GST; dsDNA, one strand shown. Put shortly:
as §1

For assay [18], the target named is CRX (Homo sapiens, UniProt O43186 1-299). The conditions noted are these: protein: recombinant; tags: N-terminal GST; dsDNA, one strand shown. An outline of the steps: as §1
Assay [19] deals with ETV1 (Homo sapiens, UniProt P50549 1-477). The conditions noted are these: protein: recombinant; tags: N-terminal GST; dsDNA, one strand shown. Put shortly: as §1
Sequence of ETV1 (P50549 whole entry): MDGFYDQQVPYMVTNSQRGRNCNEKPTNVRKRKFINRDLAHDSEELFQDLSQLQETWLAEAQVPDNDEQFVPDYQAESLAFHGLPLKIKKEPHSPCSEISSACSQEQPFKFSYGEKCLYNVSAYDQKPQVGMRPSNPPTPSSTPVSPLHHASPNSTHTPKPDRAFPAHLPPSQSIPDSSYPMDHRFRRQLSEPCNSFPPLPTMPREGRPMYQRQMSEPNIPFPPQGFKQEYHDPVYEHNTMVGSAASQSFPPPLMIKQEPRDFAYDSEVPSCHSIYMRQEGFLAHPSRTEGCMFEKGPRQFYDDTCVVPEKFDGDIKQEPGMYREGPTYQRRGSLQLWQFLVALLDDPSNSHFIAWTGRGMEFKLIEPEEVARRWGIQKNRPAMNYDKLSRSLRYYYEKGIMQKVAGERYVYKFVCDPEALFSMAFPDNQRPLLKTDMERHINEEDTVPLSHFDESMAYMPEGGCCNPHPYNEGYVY

Sequence of HSF1 (Q00613 whole entry): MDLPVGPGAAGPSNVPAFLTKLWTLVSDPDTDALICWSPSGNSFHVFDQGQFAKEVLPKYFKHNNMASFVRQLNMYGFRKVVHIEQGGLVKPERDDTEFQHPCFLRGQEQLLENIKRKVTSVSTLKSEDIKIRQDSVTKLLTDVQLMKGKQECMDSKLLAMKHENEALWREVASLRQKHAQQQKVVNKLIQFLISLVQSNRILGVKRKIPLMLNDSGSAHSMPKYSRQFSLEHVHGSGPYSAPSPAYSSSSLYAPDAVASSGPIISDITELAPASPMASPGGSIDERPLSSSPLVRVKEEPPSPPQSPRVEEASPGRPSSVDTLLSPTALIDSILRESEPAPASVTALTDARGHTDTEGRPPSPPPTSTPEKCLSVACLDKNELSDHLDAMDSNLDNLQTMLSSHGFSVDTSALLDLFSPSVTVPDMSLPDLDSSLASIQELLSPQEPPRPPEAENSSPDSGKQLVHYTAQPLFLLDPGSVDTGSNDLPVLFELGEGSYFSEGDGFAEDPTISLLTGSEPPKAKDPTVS
Sequence of CRX (O43186 whole entry): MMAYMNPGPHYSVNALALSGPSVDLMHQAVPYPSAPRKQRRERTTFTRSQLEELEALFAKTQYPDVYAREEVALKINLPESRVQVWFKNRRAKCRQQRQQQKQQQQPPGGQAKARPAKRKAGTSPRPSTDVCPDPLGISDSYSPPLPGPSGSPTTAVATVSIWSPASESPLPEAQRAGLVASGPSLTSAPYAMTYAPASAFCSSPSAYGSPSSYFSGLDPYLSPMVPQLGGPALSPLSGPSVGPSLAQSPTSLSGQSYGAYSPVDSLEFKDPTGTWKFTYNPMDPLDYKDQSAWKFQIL
Sequence of SPIB (Q01892 whole entry): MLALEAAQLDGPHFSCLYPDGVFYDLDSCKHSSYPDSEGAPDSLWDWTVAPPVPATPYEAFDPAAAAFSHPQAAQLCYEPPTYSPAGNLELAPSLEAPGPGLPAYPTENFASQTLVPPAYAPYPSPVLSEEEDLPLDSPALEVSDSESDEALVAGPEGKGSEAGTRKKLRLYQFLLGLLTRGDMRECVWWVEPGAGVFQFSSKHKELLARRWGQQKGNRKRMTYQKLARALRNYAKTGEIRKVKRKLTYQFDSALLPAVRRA
Sequence of ETV5 (P41161 whole entry): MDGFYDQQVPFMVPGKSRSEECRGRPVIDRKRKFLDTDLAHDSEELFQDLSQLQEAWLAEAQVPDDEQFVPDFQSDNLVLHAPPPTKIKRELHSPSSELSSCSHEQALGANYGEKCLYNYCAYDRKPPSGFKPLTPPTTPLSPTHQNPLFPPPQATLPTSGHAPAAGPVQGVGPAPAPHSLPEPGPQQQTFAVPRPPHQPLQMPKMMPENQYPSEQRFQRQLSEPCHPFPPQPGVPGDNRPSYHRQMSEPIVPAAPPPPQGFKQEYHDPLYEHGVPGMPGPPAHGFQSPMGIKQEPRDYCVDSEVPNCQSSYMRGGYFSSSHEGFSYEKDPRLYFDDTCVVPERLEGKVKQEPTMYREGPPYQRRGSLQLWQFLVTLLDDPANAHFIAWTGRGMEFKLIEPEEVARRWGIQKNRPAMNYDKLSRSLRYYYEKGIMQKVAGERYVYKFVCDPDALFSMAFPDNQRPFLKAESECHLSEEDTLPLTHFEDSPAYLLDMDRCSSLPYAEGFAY
Sequence of ELF1 (P32519 whole entry): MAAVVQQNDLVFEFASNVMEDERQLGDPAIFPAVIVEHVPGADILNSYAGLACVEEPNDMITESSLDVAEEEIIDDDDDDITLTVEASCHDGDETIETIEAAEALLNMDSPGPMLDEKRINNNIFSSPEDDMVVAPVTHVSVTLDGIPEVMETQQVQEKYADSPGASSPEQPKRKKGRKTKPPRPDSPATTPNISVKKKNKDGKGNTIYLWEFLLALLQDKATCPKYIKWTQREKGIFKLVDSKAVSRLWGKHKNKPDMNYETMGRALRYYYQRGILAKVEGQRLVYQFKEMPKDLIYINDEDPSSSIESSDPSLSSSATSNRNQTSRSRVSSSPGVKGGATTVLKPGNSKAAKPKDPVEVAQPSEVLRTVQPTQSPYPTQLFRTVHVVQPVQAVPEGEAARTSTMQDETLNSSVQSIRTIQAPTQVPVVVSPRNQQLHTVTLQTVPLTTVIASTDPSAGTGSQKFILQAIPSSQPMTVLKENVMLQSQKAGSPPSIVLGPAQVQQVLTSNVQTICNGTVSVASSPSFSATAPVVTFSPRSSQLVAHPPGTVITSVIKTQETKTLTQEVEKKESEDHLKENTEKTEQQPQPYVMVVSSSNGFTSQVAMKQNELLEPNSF
Sequence of ELF4 (Q99607 whole entry): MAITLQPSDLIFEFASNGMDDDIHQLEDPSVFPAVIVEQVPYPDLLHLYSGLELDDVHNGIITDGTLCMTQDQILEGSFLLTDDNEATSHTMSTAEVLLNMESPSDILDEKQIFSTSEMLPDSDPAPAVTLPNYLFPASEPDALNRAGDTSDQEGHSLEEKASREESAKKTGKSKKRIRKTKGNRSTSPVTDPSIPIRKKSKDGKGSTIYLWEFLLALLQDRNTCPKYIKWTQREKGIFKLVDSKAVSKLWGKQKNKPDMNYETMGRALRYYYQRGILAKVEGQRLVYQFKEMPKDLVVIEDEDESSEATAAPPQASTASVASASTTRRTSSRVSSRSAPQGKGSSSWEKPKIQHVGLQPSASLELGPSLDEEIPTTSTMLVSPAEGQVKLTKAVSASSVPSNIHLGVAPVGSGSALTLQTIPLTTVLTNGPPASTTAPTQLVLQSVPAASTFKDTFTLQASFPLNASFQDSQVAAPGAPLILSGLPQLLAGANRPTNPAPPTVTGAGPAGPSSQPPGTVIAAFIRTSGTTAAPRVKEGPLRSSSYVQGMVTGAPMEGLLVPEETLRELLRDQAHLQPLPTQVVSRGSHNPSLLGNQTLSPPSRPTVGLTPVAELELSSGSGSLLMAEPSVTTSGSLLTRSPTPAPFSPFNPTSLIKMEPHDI

TATGCA: the binding signal in assay [1] was 1.24 fold enrichment (6-mer frequency, TF over GST control); in assay [2], 1.24 fold enrichment (6-mer frequency, TF over GST control); in assay [3] it was 1.24 fold enrichment (6-mer frequency, TF over GST control); in assay [4], 1.26 fold enrichment (6-mer frequency, TF over GST control); in [5] it was 1.18 fold enrichment (6-mer frequency, TF over GST control); in assay [6], 1.12 fold enrichment (6-mer frequency, TF over GST control). For the same sequence, the binding signal in assay [7] was 1.34 fold enrichment (6-mer frequency, TF over GST control); in assay [8], 1.25 fold enrichment (6-mer frequency, TF over GST control); in assay [9], 1.15 fold enrichment (6-mer frequency, TF over GST control); in [10] it was 1.26 fold enrichment (6-mer frequency, TF over GST control); in assay [11], 1.18 fold enrichment (6-mer frequency, TF over GST control); in assay [12] it was 1.1 fold enrichment (6-mer frequency, TF over GST control). In addition, the binding signal in [13] is 1.24 fold enrichment (6-mer frequency, TF over GST control); in assay [14], 1.27 fold enrichment (6-mer frequency, TF over GST control); in assay [15], 1.37 fold enrichment (6-mer frequency, TF over GST control); in [16] it was 1.37 fold enrichment (6-mer frequency, TF over GST control); in [17] it was 1.25 fold enrichment (6-mer frequency, TF over GST control); in assay [18] it was 1.22 fold enrichment (6-mer frequency, TF over GST control). Further, the binding signal in assay [19] was 1.19 fold enrichment (6-mer frequency, TF over GST control).
